Some test systems named below: SR leukemia; RPMI-8226 leukemia; OVCAR-8 ovarian; OVCAR-5 ovarian; OVCAR-4 ovarian; SK-OV-3 ovarian; IGROV1 ovarian; OVCAR-3 ovarian; HS 578T breast; NCI/ADR-RES ovarian; T-47D breast; BT-549 breast; MDA-MB-435 melanoma; SW-620 colon; MCF7 breast; HCT-116 colon; HCC-2998 colon; KM12 colon.
Test in all cases: NCI-60 one-dose screen, 48 h (100 = growth as untreated, 0 = no growth, -100 = all killed)
Conditions in all cases: 10 µM unless noted

Compounds without any hit were thinned out: in the full panel of roughly 83,000, 20% have a hit.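 Method: cells in 96-well plates; compound added at one concentration; 48 h incubation; percent growth measured; values under 10 scored active.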 Values without a mark were called inactive. The source made the active and inactive calls.

On to `C[C@@H]1CCC2=C(CCC[C@]2(C)C(=O)O)[C@@]1(C)CCc1ccoc1`, for which the growth in the assay on SR leukemia is 97.6%; in the assay on RPMI-8226 leukemia, 92.9%; in the assay with OVCAR-8 ovarian it was 94.2%; in the assay with OVCAR-5 ovarian, 112%; in the assay on OVCAR-4 ovarian it was 109%; in the assay on SK-OV-3 ovarian it was 99.1%. The growth in the assay with IGROV1 ovarian is 99.8%; in the assay on OVCAR-3 ovarian, 101%; in the assay on HS 578T breast, 88%; with NCI/ADR-RES ovarian, 98.7%; with T-47D breast it was 94.9%; in the assay with BT-549 breast, 117%. Moreover, the growth with MDA-MB-435 melanoma is 107%; with SW-620 colon, 98.8%; in the assay with MCF7 breast, 96.7%; in the assay on HCT-116 colon, 96%; in the assay on HCC-2998 colon, 87.6%; in the assay with KM12 colon, 97.7%.
Take `COC1C/C(=N\O)C2OC(c3ccccc3)OCC2O1` (configuration not stated): the growth is 109% in the assay with SR leukemia; 104% with RPMI-8226 leukemia; 114% in the assay on OVCAR-8 ovarian; 109% in the assay on OVCAR-5 ovarian; 104% in the assay with OVCAR-4 ovarian; 100% in the assay on SK-OV-3 ovarian. Further, the growth with IGROV1 ovarian was 109%; with OVCAR-3 ovarian it was 110%; in the assay on HS 578T breast, 106%; in the assay on NCI/ADR-RES ovarian it was 103%; in the assay with T-47D breast, 103%; with BT-549 breast, 105%. The growth is 102% with MDA-MB-435 melanoma; 105% with SW-620 colon; 102% with MCF7 breast; 97.9% in the assay with HCT-116 colon; 110% with HCC-2998 colon; 121% in the assay with KM12 colon.
Regarding `CCN(CC)CCCNc1cc(OC)cc2nc3cc(Cl)ccc3nc12`, the growth with SR leukemia is -34.6% (active); in the assay with RPMI-8226 leukemia, -14.3% (active); in the assay on OVCAR-8 ovarian it was -8.47% (active); in the assay with OVCAR-5 ovarian, -39.3% (active); in the assay on OVCAR-4 ovarian, -11% (active); in the assay on SK-OV-3 ovarian, 6.29% (active). Besides, the growth in the assay on IGROV1 ovarian is -29.9% (active); in the assay on OVCAR-3 ovarian, -48.9% (active); in the assay on HS 578T breast, 23.3%; in the assay with NCI/ADR-RES ovarian it was -50.2% (active); with T-47D breast, 29.8%; in the assay with BT-549 breast, 2.46% (active). Further, the growth in the assay on MDA-MB-435 melanoma is -90.4% (active); in the assay with SW-620 colon it was -36.9% (active); in the assay on MCF7 breast, -2.19% (active); with HCT-116 colon, -91.8% (active); in the assay with HCC-2998 colon it was 27.5%; in the assay with KM12 colon it was -51.4% (active).
Regarding `COc1ccc(-c2cn3c(ccc4ccccc43)n2)cc1`, the growth is 102% with SR leukemia; 92.1% in the assay with RPMI-8226 leukemia; 98.8% with OVCAR-8 ovarian; 112% in the assay on OVCAR-5 ovarian; 101% in the assay with OVCAR-4 ovarian; 92.8% with SK-OV-3 ovarian. In addition, the growth in the assay with IGROV1 ovarian was 78.3%; with OVCAR-3 ovarian, 89.7%; in the assay with HS 578T breast it was 96.2%; with NCI/ADR-RES ovarian, 96.3%; in the assay with T-47D breast, 76.5%; in the assay on BT-549 breast it was 97.8%. In addition, the growth is 114% with MDA-MB-435 melanoma; 97.5% in the assay on SW-620 colon; 75.8% in the assay with MCF7 breast; 96.5% with HCT-116 colon; 109% in the assay with HCC-2998 colon; 95.2% in the assay with KM12 colon.
As for `CC[C@H](CO)Nc1nc(NCc2ccccc2)n2ncc(C(C)C)c2n1`, the growth with SR leukemia is -44.9% (active); in the assay on RPMI-8226 leukemia, -40.6% (active); in the assay on OVCAR-8 ovarian it was 28.6%; with OVCAR-5 ovarian it was 22.4%; in the assay with OVCAR-4 ovarian, 11.8%; in the assay with SK-OV-3 ovarian it was 51.5%. For the same molecule, the growth in the assay with IGROV1 ovarian was 14.5%; in the assay with OVCAR-3 ovarian it was 5.88% (active); in the assay on HS 578T breast, 7.24% (active); in the assay with NCI/ADR-RES ovarian, 19.5%; with T-47D breast it was 28.3%; with BT-549 breast it was -28.1% (active). Besides, the growth is 11.3% with MDA-MB-435 melanoma; 1.96% (active) in the assay on SW-620 colon; 2.6% (active) with MCF7 breast; 13.7% with HCT-116 colon; -27.9% (active) with HCC-2998 colon; 1.41% (active) with KM12 colon.
In the case of `c1ccc(CSc2ncnc3nc[nH]c23)nc1`, the growth was 103% in the assay with SR leukemia; 124% in the assay with RPMI-8226 leukemia; 120% in the assay with OVCAR-8 ovarian; 96.6% in the assay on OVCAR-5 ovarian; 105% in the assay on OVCAR-4 ovarian; 116% with SK-OV-3 ovarian. Moreover, the growth in the assay with IGROV1 ovarian is 105%; in the assay on OVCAR-3 ovarian, 104%; in the assay on HS 578T breast, 121%; in the assay with NCI/ADR-RES ovarian, 103%; in the assay with T-47D breast, 107%; with BT-549 breast, 122%. Also, the growth in the assay on MDA-MB-435 melanoma was 92.3%; in the assay on SW-620 colon it was 113%; with MCF7 breast it was 99.7%; with HCT-116 colon, 93.1%; in the assay with HCC-2998 colon, 125%; in the assay with KM12 colon it was 106%.
Regarding `CC/C(Cc1ccccc1)=C(\c1ccc(OCCN2CCCC2)cc1)c1ccc(OC(C)=O)cc1`, the growth in the assay with SR leukemia was 14.3%; in the assay on RPMI-8226 leukemia, 60.2%; in the assay with OVCAR-8 ovarian it was 97.8%; in the assay on OVCAR-5 ovarian, 92.6%; with OVCAR-4 ovarian, 79%; in the assay on SK-OV-3 ovarian, 107%. The growth in the assay with IGROV1 ovarian is 78%; with OVCAR-3 ovarian, 89.6%; in the assay on HS 578T breast, 85.5%; with NCI/ADR-RES ovarian, 75.5%; in the assay with T-47D breast it was 51.4%; with BT-549 breast, 93.8%. For the same molecule, the growth in the assay with MDA-MB-435 melanoma was 69.7%; in the assay with SW-620 colon, 89.9%; with MCF7 breast, 24.6%; in the assay on HCT-116 colon, 78.7%; in the assay with HCC-2998 colon it was 56.3%; in the assay on KM12 colon it was 70.7%.
For `CC1=C(NCCN2CCCC2)C(=O)c2c(OCc3cccc(Cl)c3)cccc2C1=O`, the growth is 14.1% in the assay on SR leukemia; 60.9% in the assay with RPMI-8226 leukemia; 79.7% with OVCAR-8 ovarian; 79.9% with OVCAR-5 ovarian; 73.1% in the assay with OVCAR-4 ovarian; 95.2% with SK-OV-3 ovarian. For the same molecule, the growth in the assay on IGROV1 ovarian is 71.8%; with OVCAR-3 ovarian it was 85%; in the assay with HS 578T breast, 72.4%; in the assay with NCI/ADR-RES ovarian, 78.7%; with T-47D breast, 59.9%; in the assay on BT-549 breast, 14.5%. Also, the growth in the assay on MDA-MB-435 melanoma is 61.8%; with SW-620 colon, 85.1%; with MCF7 breast it was 57.5%; in the assay on HCT-116 colon, 43.9%; in the assay with HCC-2998 colon, 84.4%; with KM12 colon, 81%.
Regarding `Fc1ccc(Cc2ccc(F)cc2)cc1`, the growth was 116% with SR leukemia; 108% in the assay with RPMI-8226 leukemia; 108% in the assay with OVCAR-8 ovarian; 102% with OVCAR-5 ovarian; 101% in the assay with OVCAR-4 ovarian; 107% in the assay with SK-OV-3 ovarian. The growth in the assay on IGROV1 ovarian was 102%; in the assay on OVCAR-3 ovarian, 112%; in the assay on HS 578T breast, 114%; with NCI/ADR-RES ovarian, 101%; with T-47D breast, 101%; with BT-549 breast, 128%. For the same molecule, the growth with MDA-MB-435 melanoma was 114%; in the assay with SW-620 colon, 99.1%; in the assay on MCF7 breast, 99%; in the assay with HCT-116 colon it was 102%; in the assay with HCC-2998 colon, 114%; in the assay with KM12 colon it was 108%.

Source of the values: PubChem BioAssay (NCI).
